Measurements from PubChem BioAssay (EPA / NIEHS).
Results filed as inconclusive are left out. The source made the active and inactive calls. How the source made its calls: active means hit-call score of the fitted dose curve at least 0.9, where 1 is the maximum; inconclusive means response in the unintended direction; inactive means score below 0.9.

What was measured:
[1] = target: human Protein Tyrosine Phosphatase Non-receptor Type 2 (PTPN2), PTPN2 (gene 5771) (UniProt P17706); experiment: NVS_ENZ_hPTPN2: NovaScreen (NVS) Enzymatic Assay for human Protein Tyrosine Phosphatase Non-receptor Type 2 (PTPN2) (AID 2283207)
Procedure, shortened: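 Activity measured as fluorescence after mobility-shift separation of substrate and product, 1 h after compound. Duplicate single-point 25 uM primary testing, concentration series for actives; inhibition scored as signal loss relative to DMSO baseline.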

[2] = target: human Raf-1 Proto-Oncogene, serine/threonine Kinase (RAF1), RAF1 (gene 5894) (UniProt P04049); experiment: NVS_ENZ_hRAF1: NovaScreen (NVS) Enzymatic Assay for human Raf-1 Proto-Oncogene, serine/threonine Kinase (RAF1) (AID 2283216)
Method: (§1) NVS_ENZ_hRAF1 is a biochemical, single-readout assay that uses extracted gene-proteins in a cell-free assay. Measurements were taken 1 hour after chemical dosing in a 384-well plate.NVS_ENZ_hRAF1 is one of one assay component(s) measured or calculated from the NVS_ENZ_hRAF1 assay. It is designed to make measurements of enzyme activity, a form of enzyme reporter, as detected with fluorescence intensity signals by Fluorescence and electrophoretic mobility shift technology.Data from the assay component NVS_ENZ_hRAF1 was analyzed into 1 assay endpoint. This assay endpoint, NVS_ENZ_hRAF1, was analyzed in the positive analysis fitting direction relative to DMSO as the negative control and baseline of activity. Using a type of enzyme reporter, loss-of-signal activity can be used to understand changes in the enzymatic activity as they relate to the gene RAF1. Furthermore, this assay endpoint can be referred to as a primary readout, because this assay has produced multiple assay endpoints where this one serves a enzymatic activity function. To generalize the intended target to other relatable targets, this assay endpoint is annotated to the kinase intended target family, where the subfamily is serine/threonine kinase.
(§2) Binding assays used specific radioligands (tritiated, iodinated) with non-radioactive competitive displacement ligands in agonist or antagonist protocols (as indicated) and various reference compounds and inhibitors to titrate specific binding to receptors and transporters. Most enzyme assays (CYPs, kinases, phosphatases, proteases, HDACs) used recombinant protein and specific substrates (fluorescence mostly, some colorimetric and radioactive) and inhibitors, followed by a biochemical separation of substrate and product. All assays for the biochemical HTS were initially run in duplicate at a single concentration (10 uM for CYP450 assays and 25 uM for all others). Assay-chemical combinations meeting a pre-defined threshold (e.g., 30% inhibition and other criteria defined below) were then run in singleton concentration-response format with maximum concentration of 20 uM for CYPs and 50 uM for all others. Each assay was run with positive and negative controls, and concurrent controls on every plate. The follow-up (secondary) screen tested active chemical-pairs in concentration series, as well as a few additional assays not tested in the primary screen, some selected negative inactives, and several cases re-run in the concentration series for confirmatory purposes.

[3] = target: Tyrosine-protein phosphatase non-receptor type 14 (Homo sapiens) (UniProt Q15678); experiment: NVS_ENZ_hPTPN14: NovaScreen (NVS) Enzymatic Assay for human Protein Tyrosine Phosphatase Non-receptor Type 14 (PTPN14) (AID 2283206)
Procedure, shortened: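 Fluorescent substrate turnover by recombinant human PTPN14 was measured 0.5 h after compound addition, with substrate and product separated by mobility shift. Single-point screening at 25 uM, then concentration-response up to 50 uM for chemicals meeting threshold (e.g., 30% inhibition).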

[4] = target: human Protein Tyrosine Phosphatase Non-receptor Type 4 (PTPN4), PTPN4 (gene 5775) (UniProt P29074); experiment: NVS_ENZ_hPTPN4: NovaScreen (NVS) Enzymatic Assay for human Protein Tyrosine Phosphatase Non-receptor Type 4 (PTPN4) (AID 2283208)
Procedure, shortened: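 Screened in duplicate at 25 uM, with hits then titrated to a top concentration of 50 uM. Recombinant Sf9-derived PTPN4 turnover was read by fluorescence with electrophoretic separation, 1.33 h after compound addition. DMSO served as baseline.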

[5] = target: human Protein Tyrosine Phosphatase Receptor Type B (PTPRB), PTPRB (gene 5787) (UniProt P23467); experiment: NVS_ENZ_hPTPRB: NovaScreen (NVS) Enzymatic Assay for human Protein Tyrosine Phosphatase Receptor Type B (PTPRB) (AID 2283211)
Method: as §1, with “NVS_ENZ_hPTPRB” for “NVS_ENZ_hRAF1”, “plate.NVS_ENZ_hPTPRB” for “plate.NVS_ENZ_hRAF1”, “NVS_ENZ_hPTPRB,” for “NVS_ENZ_hRAF1,”, “PTPRB.” for “RAF1.”, “phosphatase” for “kinase”, “receptor tyrosine phosphatase.” for “serine/threonine kinase.”
as §2, with “Assay-chemical combinations meeting a pre-defined threshold (e.g., 30% inhibition and other criteria defined below) were then run in singleton concentration-response format with maximum concentration of 20 uM for CYPs and 50 uM for all others.” left out

[6] = target: human Protein Tyrosine Phosphatase Receptor Type F (PTPRF), PTPRF (gene 5792) (UniProt P10586); experiment: NVS_ENZ_hPTPRF: NovaScreen (NVS) Enzymatic Assay for human Protein Tyrosine Phosphatase Receptor Type F (PTPRF) (AID 2283213)
Procedure, shortened: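 Cell-free fluorescence enzyme assay with recombinant protein and substrate; product separated by electrophoretic mobility shift. Read 1 h after dosing, single 25 uM duplicate screen, then concentration-response up to 50 uM; loss of signal vs DMSO.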

[7] = target: human Rho Associated Coiled-coil Containing Protein Kinase 1 (ROCK1), ROCK1 (gene 6093) (UniProt Q13464); experiment: NVS_ENZ_hROCK1: NovaScreen (NVS) Enzymatic Assay for human Rho Associated Coiled-coil Containing Protein Kinase 1 (ROCK1) (AID 2283214)
Procedure, shortened: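 Compounds first run in duplicate at 25 uM against recombinant human ROCK1, then followed in concentration series. Kinase activity was read 1 h post-dosing by fluorescence with mobility-shift separation, as signal loss relative to DMSO.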

[8] = target: human Protein Tyrosine Phosphatase Non-receptor Type 9 (PTPN9), PTPN9 (gene 5780) (UniProt P43378); experiment: NVS_ENZ_hPTPN9: NovaScreen (NVS) Enzymatic Assay for human Protein Tyrosine Phosphatase Non-receptor Type 9 (PTPN9) (AID 2283209)
Procedure, shortened: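 Sf9-expressed enzyme in a cell-free assay, fluorescence read 1.33 h after dosing with mobility-shift separation of substrate and product. Tested at 25 uM in duplicate, then up to 50 uM; signal loss versus DMSO.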

[9] = target: human Protein Tyrosine Phosphatase Receptor Type M (PTPRM), PTPRM (gene 5797) (UniProt P28827); experiment: NVS_ENZ_hPTPRM: NovaScreen (NVS) Enzymatic Assay for human Protein Tyrosine Phosphatase Receptor Type M (PTPRM) (AID 2283215)
Procedure, shortened: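 Read-out is fluorescence after electrophoretic separation of substrate and product, taken 1.33 h post-dosing with recombinant enzyme. Compounds screened at 25 uM in duplicate, then concentration series for actives; activity as signal loss relative to DMSO.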

[10] = target: human Protein Tyrosine Phosphatase Non-receptor Type 6 (PTPN6), PTPN6 (gene 5777) (UniProt P29350); experiment: NVS_ENZ_hPTPN6: NovaScreen (NVS) Enzymatic Assay for human Protein Tyrosine Phosphatase Non-receptor Type 6 (PTPN6) (AID 2283210)
Procedure, shortened: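 Recombinant human PTPN6 from SF9 cells, enzyme activity followed by fluorescence after mobility-shift separation of substrate and product at 1.33 h. Chemicals first tested at a single 25 uM in duplicate, then confirmed across concentration series; loss of signal relative to DMSO.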

human Raf-1 Proto-Oncogene, serine/threonine Kinase (RAF1), RAF1 (gene 5894), sequence (P04049 whole entry, looked up): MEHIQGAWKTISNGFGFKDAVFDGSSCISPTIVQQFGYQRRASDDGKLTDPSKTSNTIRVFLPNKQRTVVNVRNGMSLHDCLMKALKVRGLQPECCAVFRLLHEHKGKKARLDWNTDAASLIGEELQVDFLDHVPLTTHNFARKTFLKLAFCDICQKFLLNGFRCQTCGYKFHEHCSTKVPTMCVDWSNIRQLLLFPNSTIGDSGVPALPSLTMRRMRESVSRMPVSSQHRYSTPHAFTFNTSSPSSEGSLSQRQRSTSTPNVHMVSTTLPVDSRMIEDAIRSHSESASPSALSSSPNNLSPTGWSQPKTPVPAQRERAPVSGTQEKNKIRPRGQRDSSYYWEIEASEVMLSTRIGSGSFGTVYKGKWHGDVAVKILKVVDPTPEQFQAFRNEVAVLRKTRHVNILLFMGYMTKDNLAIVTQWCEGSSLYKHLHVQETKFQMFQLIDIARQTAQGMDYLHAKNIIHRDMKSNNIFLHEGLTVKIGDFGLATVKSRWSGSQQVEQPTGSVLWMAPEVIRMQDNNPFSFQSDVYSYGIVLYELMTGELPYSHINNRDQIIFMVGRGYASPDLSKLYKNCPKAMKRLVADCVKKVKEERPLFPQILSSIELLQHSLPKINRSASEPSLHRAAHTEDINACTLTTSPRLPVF
human Protein Tyrosine Phosphatase Non-receptor Type 9 (PTPN9), PTPN9 (gene 5780), sequence (P43378 whole entry, looked up): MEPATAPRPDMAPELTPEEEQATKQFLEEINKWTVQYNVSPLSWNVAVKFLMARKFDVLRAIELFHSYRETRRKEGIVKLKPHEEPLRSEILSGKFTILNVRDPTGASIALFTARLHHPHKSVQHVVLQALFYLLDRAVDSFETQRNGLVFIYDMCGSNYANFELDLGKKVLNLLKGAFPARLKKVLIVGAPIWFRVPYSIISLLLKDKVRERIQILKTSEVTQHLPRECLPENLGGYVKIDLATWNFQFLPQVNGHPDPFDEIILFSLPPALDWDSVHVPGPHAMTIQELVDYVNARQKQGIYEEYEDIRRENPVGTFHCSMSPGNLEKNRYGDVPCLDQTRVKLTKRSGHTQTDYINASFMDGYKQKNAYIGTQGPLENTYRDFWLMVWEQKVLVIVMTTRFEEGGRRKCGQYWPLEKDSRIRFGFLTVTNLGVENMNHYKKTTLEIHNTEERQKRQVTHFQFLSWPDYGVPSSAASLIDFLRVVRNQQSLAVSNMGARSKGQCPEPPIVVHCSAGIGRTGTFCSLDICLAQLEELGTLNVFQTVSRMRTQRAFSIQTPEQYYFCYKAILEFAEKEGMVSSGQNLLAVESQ
human Protein Tyrosine Phosphatase Non-receptor Type 6 (PTPN6), PTPN6 (gene 5777), sequence (P29350 whole entry, looked up): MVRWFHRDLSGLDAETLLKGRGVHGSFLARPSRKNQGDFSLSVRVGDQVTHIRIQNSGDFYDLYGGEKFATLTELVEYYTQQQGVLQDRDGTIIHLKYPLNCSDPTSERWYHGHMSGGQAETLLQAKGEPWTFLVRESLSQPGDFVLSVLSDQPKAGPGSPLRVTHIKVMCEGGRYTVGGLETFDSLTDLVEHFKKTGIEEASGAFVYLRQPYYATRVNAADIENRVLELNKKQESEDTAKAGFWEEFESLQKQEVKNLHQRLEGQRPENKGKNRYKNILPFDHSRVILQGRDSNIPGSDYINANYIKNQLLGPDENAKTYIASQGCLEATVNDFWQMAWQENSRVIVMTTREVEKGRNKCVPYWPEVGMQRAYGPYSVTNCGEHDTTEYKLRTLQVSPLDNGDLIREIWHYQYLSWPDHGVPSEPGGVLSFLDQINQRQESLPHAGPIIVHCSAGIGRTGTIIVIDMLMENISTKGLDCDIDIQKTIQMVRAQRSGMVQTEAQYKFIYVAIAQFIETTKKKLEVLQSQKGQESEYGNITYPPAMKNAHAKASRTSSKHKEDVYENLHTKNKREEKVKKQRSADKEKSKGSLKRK
human Protein Tyrosine Phosphatase Non-receptor Type 4 (PTPN4), PTPN4 (gene 5775), sequence (P29074 whole entry, looked up): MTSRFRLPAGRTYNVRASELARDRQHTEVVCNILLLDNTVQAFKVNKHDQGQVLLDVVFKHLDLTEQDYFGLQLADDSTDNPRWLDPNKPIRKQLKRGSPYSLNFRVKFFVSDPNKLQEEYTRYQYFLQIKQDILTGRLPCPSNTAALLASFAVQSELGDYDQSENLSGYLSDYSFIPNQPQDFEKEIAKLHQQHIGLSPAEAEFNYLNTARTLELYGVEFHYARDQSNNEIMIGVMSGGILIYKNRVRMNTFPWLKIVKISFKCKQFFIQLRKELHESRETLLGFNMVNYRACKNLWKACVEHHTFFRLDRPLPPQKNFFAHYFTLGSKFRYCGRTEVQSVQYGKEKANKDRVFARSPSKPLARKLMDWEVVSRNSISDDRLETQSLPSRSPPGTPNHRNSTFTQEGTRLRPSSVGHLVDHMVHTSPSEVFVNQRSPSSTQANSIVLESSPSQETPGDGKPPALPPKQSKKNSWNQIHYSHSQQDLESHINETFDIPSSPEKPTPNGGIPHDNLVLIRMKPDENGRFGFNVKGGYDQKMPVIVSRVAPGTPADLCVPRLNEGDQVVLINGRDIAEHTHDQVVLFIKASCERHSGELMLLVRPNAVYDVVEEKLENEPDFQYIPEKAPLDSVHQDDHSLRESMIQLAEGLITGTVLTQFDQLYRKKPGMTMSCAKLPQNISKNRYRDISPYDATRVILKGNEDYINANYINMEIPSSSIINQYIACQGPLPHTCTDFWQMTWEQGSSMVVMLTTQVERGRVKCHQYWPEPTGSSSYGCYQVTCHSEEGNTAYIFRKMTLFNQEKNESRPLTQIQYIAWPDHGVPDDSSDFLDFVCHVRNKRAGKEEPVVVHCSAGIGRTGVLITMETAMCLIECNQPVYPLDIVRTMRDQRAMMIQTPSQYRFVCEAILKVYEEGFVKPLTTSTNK
human Protein Tyrosine Phosphatase Receptor Type M (PTPRM), PTPRM (gene 5797), sequence (P28827 whole entry, looked up): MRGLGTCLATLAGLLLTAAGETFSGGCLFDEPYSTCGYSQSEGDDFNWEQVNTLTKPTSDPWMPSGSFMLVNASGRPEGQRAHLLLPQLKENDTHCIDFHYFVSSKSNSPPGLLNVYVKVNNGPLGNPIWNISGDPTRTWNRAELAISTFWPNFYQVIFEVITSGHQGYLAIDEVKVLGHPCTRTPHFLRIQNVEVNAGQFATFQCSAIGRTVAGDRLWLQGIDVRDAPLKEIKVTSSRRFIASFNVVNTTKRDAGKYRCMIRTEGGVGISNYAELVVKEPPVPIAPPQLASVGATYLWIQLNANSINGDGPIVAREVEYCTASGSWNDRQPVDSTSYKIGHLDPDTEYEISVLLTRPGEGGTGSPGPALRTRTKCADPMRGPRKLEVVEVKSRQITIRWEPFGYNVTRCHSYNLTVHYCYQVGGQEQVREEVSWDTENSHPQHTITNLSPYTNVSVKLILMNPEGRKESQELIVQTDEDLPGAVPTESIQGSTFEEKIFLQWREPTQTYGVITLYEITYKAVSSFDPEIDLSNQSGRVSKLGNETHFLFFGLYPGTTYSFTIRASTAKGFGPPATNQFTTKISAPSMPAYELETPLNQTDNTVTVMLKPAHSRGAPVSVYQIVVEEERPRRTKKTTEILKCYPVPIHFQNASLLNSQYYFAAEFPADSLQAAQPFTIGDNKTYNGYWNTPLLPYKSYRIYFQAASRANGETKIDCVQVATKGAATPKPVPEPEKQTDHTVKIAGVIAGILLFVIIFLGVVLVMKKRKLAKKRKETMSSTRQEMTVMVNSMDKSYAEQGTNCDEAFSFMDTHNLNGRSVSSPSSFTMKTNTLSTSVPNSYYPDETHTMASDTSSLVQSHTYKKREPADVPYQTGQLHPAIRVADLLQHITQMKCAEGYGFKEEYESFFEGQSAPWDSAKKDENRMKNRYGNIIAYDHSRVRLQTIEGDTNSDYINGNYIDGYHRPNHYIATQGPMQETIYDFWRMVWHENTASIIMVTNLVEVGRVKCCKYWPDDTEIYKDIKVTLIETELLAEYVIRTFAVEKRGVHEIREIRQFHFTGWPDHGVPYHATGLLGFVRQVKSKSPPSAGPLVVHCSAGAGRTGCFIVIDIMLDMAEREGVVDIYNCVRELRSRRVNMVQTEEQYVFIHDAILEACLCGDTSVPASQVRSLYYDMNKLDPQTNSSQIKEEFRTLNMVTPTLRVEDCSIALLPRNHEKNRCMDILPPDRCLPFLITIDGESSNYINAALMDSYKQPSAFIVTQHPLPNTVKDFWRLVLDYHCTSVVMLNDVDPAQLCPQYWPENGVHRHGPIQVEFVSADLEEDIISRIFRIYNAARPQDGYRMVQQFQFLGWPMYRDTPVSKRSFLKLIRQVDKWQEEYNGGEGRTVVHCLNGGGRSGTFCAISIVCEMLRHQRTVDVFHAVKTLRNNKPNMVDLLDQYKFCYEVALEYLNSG
human Protein Tyrosine Phosphatase Non-receptor Type 2 (PTPN2), PTPN2 (gene 5771), sequence (P17706 whole entry, looked up): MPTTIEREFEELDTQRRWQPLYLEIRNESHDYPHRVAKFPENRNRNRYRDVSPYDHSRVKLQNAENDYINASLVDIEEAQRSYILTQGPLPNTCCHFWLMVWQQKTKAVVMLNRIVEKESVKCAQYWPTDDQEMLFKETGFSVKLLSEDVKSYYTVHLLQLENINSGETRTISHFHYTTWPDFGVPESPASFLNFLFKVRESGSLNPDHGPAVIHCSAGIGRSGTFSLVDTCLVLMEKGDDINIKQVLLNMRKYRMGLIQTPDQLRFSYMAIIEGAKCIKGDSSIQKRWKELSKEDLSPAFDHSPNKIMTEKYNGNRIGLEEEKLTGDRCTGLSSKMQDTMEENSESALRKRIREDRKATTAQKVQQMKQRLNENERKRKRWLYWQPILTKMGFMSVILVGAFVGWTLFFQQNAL

O=C(O)COc1nc(Cl)c(Cl)cc1Cl
outcome [1]: inactive

O=C(O)c1nc(Cl)ccc1Cl
outcome [2]: inactive

O=C(Nc1ccccc1)Nc1ccnc(Cl)c1
outcome [2]: inactive

CCCCNC(=O)OCC#CI
outcome [3]: inactive
outcome [4]: inactive

COc1nc(NC(C)C)nc(NC(C)C)n1
outcome [5]: inactive

CN(C)C(=S)SSC(=S)N(C)C
outcome [6]: inactive

CON(C)C(=O)Nc1ccc(Cl)c(Cl)c1
outcome [7]: inactive

Cc1c(F)c(F)c(COC(=O)C2C(/C=C(\Cl)C(F)(F)F)C2(C)C)c(F)c1F (stereo not drawn)
outcome [4]: inactive
outcome [8]: inactive

Cc1ccc(-c2c(Cl)nc(C#N)n2S(=O)(=O)N(C)C)cc1
outcome [6]: inactive

COc1ccc(C(c2ccc(OC)cc2)C(Cl)(Cl)Cl)cc1
outcome [9]: inactive

CCc1nn(C)c(C(=O)NCc2ccc(C(C)(C)C)cc2)c1Cl
outcome [4]: inactive
AC50 [8]: 16.4 µM (active)

N#Cc1cc(Br)c(O)c(Br)c1
outcome [4]: inactive
outcome [8]: inactive
outcome [7]: inactive

COc1nc(C)nc(NC(=O)NS(=O)(=O)c2ccccc2Cl)n1
outcome [1]: inactive
outcome [4]: inactive
outcome [8]: inactive
outcome [5]: inactive
outcome [9]: inactive

CC(C)(C)c1ccc(CSc2cnn(C(C)(C)C)c(=O)c2Cl)cc1
AC50 [8]: 17 µM (active)

CCOP(=S)(OCC)SCn1c(=O)oc2cc(Cl)ccc21
outcome [3]: inactive

CCCN(CCC)c1c([N+](=O)[O-])cc(S(N)(=O)=O)cc1[N+](=O)[O-]
outcome [3]: inactive
outcome [5]: inactive

CCNc1nc(Cl)nc(NC(C)C)n1
outcome [5]: inactive

C=CCC1=C(C)C(OC(=O)C2C(C=C(C)C)C2(C)C)CC1=O (stereo not drawn)
outcome [8]: inactive
outcome [10]: inactive
outcome [2]: inactive

CCCCOC(=O)c1ccccc1C(=O)OCCCC
outcome [3]: inactive
outcome [10]: inactive
outcome [2]: inactive
